Results: PubChem BioAssay (EPA / NIEHS)
Calls of active or inactive are those of the source. How the source made its calls: active means hit-call score of the fitted dose curve at least 0.9, where 1 is the maximum; inactive means score below 0.9.

Experiments:
[1] = ATG_GLI_CIS: Attagene CIS-FACTORIAL HepG2 Assay for human Zinc Finger Protein GLI1 (AID 2282945); settings: HepG2, Attagene cis-factorial reporter mRNA, GLI element; actives raise or lower the signal
Outline: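 Transiently transfected HepG2 cells report endogenous transcription factor activity via cis-element-driven reporter units. After 24 h compound exposure, reporter mRNA was measured by RT-PCR with capillary electrophoresis; bidirectional fitting against DMSO baseline.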

[2] = ATG_GRE_CIS: Attagene CIS-FACTORIAL HepG2 Assay for human Glucocorticoid Response Elements (GRE) (AID 2282947); settings: HepG2 GRE cis-reporter, Attagene multiplex mRNA; actives raise or lower the signal
Outline: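 Fluorescence intensity of reporter-specific cDNA fragments, separated by capillary electrophoresis, provides the signal. Constructs carry cis-regulating promoters in transiently transfected HepG2 liver cells; 24 h incubation; fitting is bidirectional against DMSO.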

[3] = ATG_ISRE_CIS: Attagene CIS-FACTORIAL HepG2 Assay for human Interferon Regulatory Factor 1 (IRF1) binding to an Interferon-Stimulated Response Element (ISRE) (AID 2282948); settings: HepG2 ISRE cis-reporter (Attagene), mRNA transcription readout; actives raise or lower the signal
Outline: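 Read-out: fluorescent RT-PCR products resolved by capillary electrophoresis, reporting endogenous transcription factor activity via ISRE-driven reporter mRNA in transfected HepG2 cells dosed for 24 h; gain or loss fitted relative to DMSO.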

[4] = ATG_M_32_CIS: Attagene CIS-FACTORIAL HepG2 Assay for M32 Transcription Factor (Internal Marker) (AID 2282949); settings: HepG2 Attagene cis-factorial M32 reporter, mRNA; actives raise or lower the signal;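 further: background control marker of the multiplexed CIS panel rather than a real target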
Outline: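 HepG2 transfectants (cis-regulated reporter transcription units) dosed 24 h. Reporter mRNA by RT-PCR plus CE, analysed as gain or loss relative to DMSO.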

[5] = ATG_M_06_CIS: Attagene CIS-FACTORIAL HepG2 Assay for M06 Transcription Factor (Internal Marker) (AID 2282950); settings: HepG2 Attagene CIS-FACTORIAL M06 internal marker reporter; actives raise or lower the signal
Outline: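 Cells (HepG2, transiently carrying cis-driven reporter units) receive chemical for 24 h before RNA isolation. Reporter cDNA is PCR-amplified, FAM-labelled by primer extension, HpaI-digested and sized on a capillary analyser.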

[6] = molecular target: Hypoxia-inducible factor 1-alpha (Homo sapiens) (UniProt Q16665); test: ATG_HIF1a_CIS: Attagene CIS-FACTORIAL HepG2 Assay for human Hypoxia Inducible Factor 1 (HIF1A) (AID 2282951); settings: HepG2 Attagene cis-factorial HIF1a reporter transcription; actives raise or lower the signal
Outline: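 HepG2 cells transiently transfected with multiplexed cis-promoter reporter units; reporter mRNA read 24 h after dosing by RT-PCR, 6-FAM primer-extension labelling, HpaI digestion and capillary electrophoresis. Bidirectional fit versus DMSO baseline.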

[7] = molecular target: Heat shock factor protein 1 (Homo sapiens) (UniProt Q00613); test: ATG_HSE_CIS: Attagene CIS-FACTORIAL HepG2 Assay for human Heat Shock Transcription Factor 1 (HSE) (AID 2282953); settings: HepG2 HSE cis-reporter, Attagene RNA transcription; actives raise or lower the signal
Outline: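 Liver-derived HepG2 cells carry transiently introduced multiple reporter units governed by cis promoters. Reporter RNA measured 24 h post-dose through reverse transcription, PCR amplification, fluorescent labelling and capillary electrophoresis, normalised to DMSO.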

[8] = ATG_MRE_CIS: Attagene CIS-FACTORIAL HepG2 Assay for human Metal Responsive Element (MRE) (AID 2282954); settings: HepG2 MRE cis-reporter transcription, Attagene multiplex; actives raise or lower the signal
Outline: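 Measured here is mRNA induction from an MRE cis-element reporter in HepG2 after 24 h, quantified by fluorescence of labelled RT-PCR products on capillary electrophoresis; gain- and loss-of-signal fits use DMSO as baseline.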

[9] = ATG_PBREM_CIS: Attagene CIS-FACTORIAL HepG2 Assay for human Phenobarbital-responsive Enhancer Module (PBREM) (AID 2282955); settings: HepG2 PBREM cis-reporter, Attagene multiplexed transcription; actives raise or lower the signal
Outline: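 HepG2 cells transiently transfected with multiple cis-regulated reporter transcription units; endogenous factor activity at the PBREM element measured as reporter mRNA 24 h after dosing, via RT-PCR and capillary electrophoresis of fluorescent fragments; bidirectional fitting versus DMSO.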

[10] = molecular target: Paired box protein Pax-6 (Homo sapiens) (UniProt P26367); test: ATG_Pax6_CIS: Attagene CIS-FACTORIAL HepG2 Assay for human Paired Box 6 (PAX6) (AID 2282956); settings: HepG2 CIS-FACTORIAL PAX6 reporter transcription, RNA readout; actives raise or lower the signal
Outline: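 Readout: reporter transcript fluorescence after RT-PCR and capillary electrophoresis. Cells: HepG2, transiently transfected with cis-regulated MRTUs. Exposure 24 h. Gain or loss of signal fitted bidirectionally relative to DMSO.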

[11] = ATG_PXRE_CIS: Attagene CIS-FACTORIAL HepG2 Assay for human Pregnane X Receptor Element (PXRE) (AID 2282957); settings: HepG2 Attagene CIS-FACTORIAL PXRE reporter, mRNA; actives raise or lower the signal
Outline: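 After a 24 h chemical incubation, total RNA from transfected HepG2 cells was reverse-transcribed and reporter cDNA amplified, FAM-labeled, HpaI-digested and sized by capillary electrophoresis. DMSO served as baseline for bidirectional curve fitting.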

[12] = ATG_RORE_CIS: Attagene CIS-FACTORIAL HepG2 Assay for human RAR-related Orphan Receptor Element (RORE) (AID 2282959); settings: HepG2 Attagene cis-factorial RORE reporter, mRNA; actives raise or lower the signal
Outline: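 HepG2 cells transiently transfected with multiple cis-element reporter transcription units, exposed to chemical for 24 h. Reporter mRNA quantified by RT-PCR, 6-FAM primer-extension labeling, HpaI digestion and capillary electrophoresis; bidirectional fit versus DMSO baseline.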

[13] = ATG_Sox_CIS: Attagene CIS-FACTORIAL HepG2 Assay for human SRY-box transcription factor (SOX) (AID 2282960); settings: HepG2 Attagene cis-factorial SOX reporter, mRNA; actives raise or lower the signal
Outline: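 HepG2 cells transiently transfected with cis-element-driven multiple reporter transcription units, dosed 24 h; reporter mRNA measured by RT-PCR, FAM labelling, HpaI digestion and capillary electrophoresis. Bidirectional fit versus DMSO baseline.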

[14] = molecular target: Transcription factor Sp1 (Homo sapiens) (UniProt P08047); test: ATG_Sp1_CIS: Attagene CIS-FACTORIAL HepG2 Assay for human Specificity Protein 1 (Sp1) (AID 2282961); settings: HepG2 Sp1 cis-reporter transcription, actives raise or lower the signal
Outline: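 HepG2 cells transiently transfected with multiple reporter transcription units driven by cis-regulatory elements; Sp1-responsive reporter mRNA measured 24 h after dosing by RT-PCR and capillary electrophoresis fluorescence, fitted bidirectionally against DMSO baseline.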

[15] = ATG_SREBP_CIS: Attagene CIS-FACTORIAL HepG2 Assay for human Sterol Regulatory Element Binding (SREBP) (AID 2282962); settings: HepG2 Attagene cis-factorial SREBP reporter, mRNA; actives raise or lower the signal
Outline: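 Readout: fluorescent reporter-transcript peaks resolved by capillary electrophoresis after RT-PCR. Cells were human HepG2 carrying transfected cis-promoter reporter constructs, dosed for 24 h. Gain or loss of signal was fitted against DMSO controls.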

[16] = molecular target: Signal transducer and activator of transcription 3 (Homo sapiens) (UniProt P40763); test: ATG_STAT3_CIS: Attagene CIS-FACTORIAL HepG2 Assay for human Signal Transducer and Activator of Transcription 3 (STAT3) (AID 2282963); settings: HepG2, Attagene cis-factorial STAT3 reporter transcription; actives raise or lower the signal
Outline: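 Fluorescence intensity of 6-FAM-labelled reporter fragments, separated by capillary electrophoresis after RT-PCR, gave the signal. Cells were HepG2 transfected with cis-element reporter units and treated 24 h; fitting was bidirectional relative to DMSO.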

[17] = molecular target: Hepatocyte nuclear factor 6 (Homo sapiens) (UniProt Q9UBC0); test: ATG_HNF6_CIS: Attagene CIS-FACTORIAL HepG2 Assay for human Hepatocyte Nuclear Factor 6 (HNF6) (AID 2282952); settings: HepG2 Attagene cis-factorial HNF6 reporter transcription; actives raise or lower the signal
Outline: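 First, HepG2 cells were transfected with the multiplexed cis reporter library and dosed with chemical for 24 h. Next, RNA was reverse-transcribed, PCR-amplified and fluorescently labelled. Finally, HpaI-digested fragments were read by capillary electrophoresis.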

[18] = ATG_PPRE_CIS: Attagene CIS-FACTORIAL HepG2 Assay for human Peroxisome Proliferator-activated Response Element (PPRE) (AID 2282958); settings: HepG2 PPRE cis-element reporter, Attagene transcription factor profiling; actives raise or lower the signal
Outline: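 HepG2 cells transiently transfected with multiplexed cis-element reporter units measure endogenous transcription factor activity. After 24 h compound exposure, reporter mRNA is quantified by RT-PCR, 6-FAM labeling, HpaI digestion and capillary electrophoresis; bidirectional fits are made against DMSO baseline.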

[19] = ATG_TA_CIS: Attagene CIS-FACTORIAL HepG2 Assay for human TA Basal Promoter (AID 2282964); settings: HepG2 Attagene CIS-factorial TA basal promoter reporter; actives raise or lower the signal
Outline: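 Background internal-marker endpoint from a 52-component HepG2 cis-reporter panel. Cells treated 24 h; reporter transcripts quantified via RT-PCR and CE fluorescence against DMSO baseline.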

Measured: AC50

Chain of Hypoxia-inducible factor 1-alpha (Homo sapiens) (Q16665 whole entry, looked up): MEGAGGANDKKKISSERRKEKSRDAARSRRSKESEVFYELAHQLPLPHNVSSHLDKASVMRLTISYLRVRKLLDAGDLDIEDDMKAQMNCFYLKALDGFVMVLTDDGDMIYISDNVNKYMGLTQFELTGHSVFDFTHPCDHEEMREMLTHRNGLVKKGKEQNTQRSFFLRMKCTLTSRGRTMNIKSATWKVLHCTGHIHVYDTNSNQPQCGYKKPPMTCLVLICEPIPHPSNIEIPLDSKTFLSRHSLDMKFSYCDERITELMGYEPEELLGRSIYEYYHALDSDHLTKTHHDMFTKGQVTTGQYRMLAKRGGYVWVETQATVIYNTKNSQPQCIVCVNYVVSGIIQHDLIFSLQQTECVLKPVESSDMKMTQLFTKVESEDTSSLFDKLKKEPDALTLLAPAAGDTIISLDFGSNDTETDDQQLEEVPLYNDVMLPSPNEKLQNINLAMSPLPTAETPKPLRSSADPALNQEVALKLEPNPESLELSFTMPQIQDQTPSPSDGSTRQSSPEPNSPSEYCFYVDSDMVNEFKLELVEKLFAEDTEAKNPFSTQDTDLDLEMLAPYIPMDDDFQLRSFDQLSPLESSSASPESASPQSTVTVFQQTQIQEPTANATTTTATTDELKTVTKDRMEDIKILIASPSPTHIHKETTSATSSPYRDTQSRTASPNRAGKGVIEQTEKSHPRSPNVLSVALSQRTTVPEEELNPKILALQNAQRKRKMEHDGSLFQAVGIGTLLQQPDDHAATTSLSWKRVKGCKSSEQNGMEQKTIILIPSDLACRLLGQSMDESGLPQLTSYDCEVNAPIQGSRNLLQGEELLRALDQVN
Chain of Paired box protein Pax-6 (Homo sapiens) (P26367 whole entry, looked up): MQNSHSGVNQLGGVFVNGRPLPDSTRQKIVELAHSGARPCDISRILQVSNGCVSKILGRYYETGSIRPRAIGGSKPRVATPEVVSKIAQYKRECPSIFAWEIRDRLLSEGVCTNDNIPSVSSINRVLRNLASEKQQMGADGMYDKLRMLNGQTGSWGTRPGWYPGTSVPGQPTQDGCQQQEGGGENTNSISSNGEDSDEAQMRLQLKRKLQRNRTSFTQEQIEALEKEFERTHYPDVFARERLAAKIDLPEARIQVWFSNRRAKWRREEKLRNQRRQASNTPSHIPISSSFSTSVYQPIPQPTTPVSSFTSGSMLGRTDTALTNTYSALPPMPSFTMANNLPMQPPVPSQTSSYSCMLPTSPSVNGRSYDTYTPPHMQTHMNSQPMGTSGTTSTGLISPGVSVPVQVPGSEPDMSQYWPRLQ
Chain of Signal transducer and activator of transcription 3 (Homo sapiens) (P40763 whole entry, looked up, the tested form may be a part): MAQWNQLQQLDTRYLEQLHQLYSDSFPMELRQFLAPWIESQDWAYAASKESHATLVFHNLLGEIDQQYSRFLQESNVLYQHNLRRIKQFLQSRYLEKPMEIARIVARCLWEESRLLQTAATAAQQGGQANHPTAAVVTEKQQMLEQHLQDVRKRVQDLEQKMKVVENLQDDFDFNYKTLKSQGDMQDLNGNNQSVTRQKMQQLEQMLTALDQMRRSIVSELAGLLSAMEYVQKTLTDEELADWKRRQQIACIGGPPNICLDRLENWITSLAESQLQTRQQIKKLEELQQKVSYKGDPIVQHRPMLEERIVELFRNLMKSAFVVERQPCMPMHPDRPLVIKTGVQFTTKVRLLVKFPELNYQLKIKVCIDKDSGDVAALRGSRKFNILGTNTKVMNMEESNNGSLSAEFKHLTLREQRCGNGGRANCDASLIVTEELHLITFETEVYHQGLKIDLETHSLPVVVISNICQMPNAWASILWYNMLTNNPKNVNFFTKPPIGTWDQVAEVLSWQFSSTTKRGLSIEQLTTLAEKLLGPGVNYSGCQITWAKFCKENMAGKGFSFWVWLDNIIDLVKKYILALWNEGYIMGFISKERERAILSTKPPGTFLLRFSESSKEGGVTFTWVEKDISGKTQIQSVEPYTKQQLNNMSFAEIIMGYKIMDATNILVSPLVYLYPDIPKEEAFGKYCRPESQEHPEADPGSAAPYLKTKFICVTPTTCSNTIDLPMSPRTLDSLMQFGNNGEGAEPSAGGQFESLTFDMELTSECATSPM
Chain of Heat shock factor protein 1 (Homo sapiens) (Q00613 whole entry, looked up): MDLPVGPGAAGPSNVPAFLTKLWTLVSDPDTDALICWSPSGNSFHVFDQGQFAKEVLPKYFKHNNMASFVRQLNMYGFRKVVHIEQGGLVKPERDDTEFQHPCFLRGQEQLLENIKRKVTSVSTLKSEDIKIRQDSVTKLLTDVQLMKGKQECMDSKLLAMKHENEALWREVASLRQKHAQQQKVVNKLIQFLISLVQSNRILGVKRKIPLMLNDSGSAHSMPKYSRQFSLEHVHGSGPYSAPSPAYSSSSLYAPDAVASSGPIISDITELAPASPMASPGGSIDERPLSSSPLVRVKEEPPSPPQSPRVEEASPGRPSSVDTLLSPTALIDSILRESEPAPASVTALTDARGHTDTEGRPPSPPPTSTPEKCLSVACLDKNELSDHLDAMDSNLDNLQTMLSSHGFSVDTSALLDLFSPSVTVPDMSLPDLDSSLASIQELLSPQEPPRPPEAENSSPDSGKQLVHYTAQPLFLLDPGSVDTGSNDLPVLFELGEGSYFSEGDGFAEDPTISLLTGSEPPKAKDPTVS
Chain of Transcription factor Sp1 (Homo sapiens) (P08047 whole entry, looked up): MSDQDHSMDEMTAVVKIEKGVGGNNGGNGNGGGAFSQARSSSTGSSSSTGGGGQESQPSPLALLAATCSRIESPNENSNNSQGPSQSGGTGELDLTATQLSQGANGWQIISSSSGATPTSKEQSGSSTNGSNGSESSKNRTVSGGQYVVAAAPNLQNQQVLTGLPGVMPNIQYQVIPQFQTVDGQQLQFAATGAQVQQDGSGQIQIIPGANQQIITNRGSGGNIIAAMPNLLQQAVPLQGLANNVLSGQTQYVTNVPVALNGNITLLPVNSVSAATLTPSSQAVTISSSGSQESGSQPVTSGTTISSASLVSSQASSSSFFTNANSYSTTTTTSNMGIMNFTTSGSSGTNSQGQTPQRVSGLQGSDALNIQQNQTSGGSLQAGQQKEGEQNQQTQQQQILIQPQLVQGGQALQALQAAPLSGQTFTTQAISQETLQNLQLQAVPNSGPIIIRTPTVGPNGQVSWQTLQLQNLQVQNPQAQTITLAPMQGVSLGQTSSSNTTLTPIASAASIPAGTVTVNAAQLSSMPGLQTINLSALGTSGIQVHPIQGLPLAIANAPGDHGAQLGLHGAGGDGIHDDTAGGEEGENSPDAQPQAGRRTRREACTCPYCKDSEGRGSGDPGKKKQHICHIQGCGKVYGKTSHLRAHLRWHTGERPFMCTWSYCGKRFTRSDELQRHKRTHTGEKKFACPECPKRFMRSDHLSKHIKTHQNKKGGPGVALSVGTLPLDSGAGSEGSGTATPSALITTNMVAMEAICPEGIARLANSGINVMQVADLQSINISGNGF
Chain of Hepatocyte nuclear factor 6 (Homo sapiens) (Q9UBC0 whole entry, looked up, the tested form may be a part): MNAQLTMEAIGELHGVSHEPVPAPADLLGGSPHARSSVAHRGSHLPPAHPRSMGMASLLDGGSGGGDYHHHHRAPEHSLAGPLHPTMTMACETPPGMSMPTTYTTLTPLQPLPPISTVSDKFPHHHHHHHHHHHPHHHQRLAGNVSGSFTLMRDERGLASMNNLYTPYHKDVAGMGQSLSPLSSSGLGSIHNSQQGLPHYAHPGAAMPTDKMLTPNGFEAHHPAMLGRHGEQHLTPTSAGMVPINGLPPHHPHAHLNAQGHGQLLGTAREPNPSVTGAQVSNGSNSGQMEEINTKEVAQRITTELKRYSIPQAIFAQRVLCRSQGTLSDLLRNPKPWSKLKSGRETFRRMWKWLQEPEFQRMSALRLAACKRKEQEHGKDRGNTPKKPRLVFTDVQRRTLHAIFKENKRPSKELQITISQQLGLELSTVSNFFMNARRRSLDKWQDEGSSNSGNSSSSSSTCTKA

C=CC(C)(CCC=C(C)C)OC(=O)CC (configuration not stated)
active: [11] 31 µM
not listed: [17] | [18] | [19]
inactive: all other assays above

O=S1(=O)CC=CC1
not listed: [9] | [10] | [12] | [19]
inactive: all other assays above

Cc1cc(O)c(C)c(C)c1O
active: [11] 9.14 µM
not listed: [13] | [17]
inactive: all other assays above

CCOCC(C)O (configuration not stated)
active: [11] 45.3 µM
not listed: [9] | [17]
inactive: all other assays above

Cc1cc(O)c2c(c1)C(=O)c1cc(O)cc(O)c1C2=O
active: [2] 18.5 µM | [3] 36.2 µM | [8] 18.9 µM | [9] 14.9 µM | [18] 12 µM | [14] 8.81 µM
not listed: [7] | [10]
inactive: all other assays above
